This is part of a sample that, as a whole, favours compounds with a hit. Of some 79,000 tested, about 15% had one in any assay. A number with no mark means an inactive call. The source made the active and inactive calls. Rule as the data show it: active = growth inhibition above about 70%; inactive = the rest.
Key:
[1] = NCI Yeast Anticancer Drug Screen. Data for the rad50 strain (AID 155);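 also: 0% = growth of vehicle-only cultures of the same strain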; conditions: S. cerevisiae rad50 strain growth inhibition, active compounds read high
Summary of the method: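 Relative growth inhibition (compound vs vehicle) was measured in yeast with a defined repair-gene alteration.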

[2] = NCI Yeast Anticancer Drug Screen. Data for the mec2-1 strain (AID 157); conditions: S. cerevisiae mec2-1 strain, active compounds read high
Summary of the method: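 Growth inhibition is read against vehicle-treated controls after compound exposure of the mec2-1 yeast strain, which is defective in DNA damage repair or cell cycle control.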

[3] = NCI Yeast Anticancer Drug Screen. Data for the sgs1 mgt1 strain (AID 161);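 also: 0% = growth of cultures given vehicle only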; conditions: S. cerevisiae sgs1 mgt1 strain, active compounds read high
Summary of the method: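 Growth of a repair-deficient yeast mutant was monitored after compound treatment and expressed as inhibition relative to vehicle-treated cultures.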

[4] = NCI Yeast Anticancer Drug Screen. Data for the cln2 rad14 strain (AID 165);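 also: 0% = growth equal to vehicle treated cultures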; conditions: S. cerevisiae cln2 rad14 strain, active compounds read high
Summary of the method: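 Growth inhibition, relative to vehicle-treated controls, is the read-out. The test organism is a yeast strain with defined genetic alterations, cln2 rad14.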

[5] = NCI Yeast Anticancer Drug Screen. Data for the bub3 strain (AID 167); conditions: S. cerevisiae bub3 mutant strain, active compounds read high
Summary of the method: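 Screening used yeast with an engineered genetic alteration affecting cell cycle control. Compound-exposed cultures were compared with vehicle cultures, and reduced growth was taken as inhibition.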

[6] = NCI Yeast Anticancer Drug Screen. Data for the mlh1 rad18 strain (AID 175); conditions: S. cerevisiae mlh1 rad18 strain growth inhibition, active compounds read high
Summary of the method: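 Cells of a genetically altered yeast strain, deficient in DNA damage repair, were treated with compound. Their growth was then compared with that of vehicle-treated cultures to give inhibition.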

[7] = at 5.0 µM (retest, dose inferred, filed as 0.5)
[8] = at 50.0 µM (retest, dose inferred, filed as 5.0)

SMILES | growth inhibition [1, 7] | growth inhibition [1, 8] | growth inhibition ([1]; at 50.0 µM) | growth inhibition [2, 7] | growth inhibition [2, 8] | growth inhibition ([2]; at 50.0 µM) | growth inhibition [3, 7] | growth inhibition [3, 8] | growth inhibition ([3]; at 50.0 µM) | growth inhibition [4, 7] | growth inhibition [4, 8] | growth inhibition ([4]; at 50.0 µM) | growth inhibition [5, 7] | growth inhibition [5, 8] | growth inhibition ([5]; at 50.0 µM) | growth inhibition [6, 7] | growth inhibition [6, 8] | growth inhibition ([6]; at 50.0 µM)
CCCCCCCOc1ccc(C=O)cc1OC | 0% | 41% | 7.3% | -1% | 35% | 44% | 3% | 45% | 38.6% | -2% | 26% | 36.9% | -1% | 38% | 50% | 1% | 46% | 33.8%
O=C(OCC1OC(OCC(OC(=O)c2ccccc2)C(OC(=O)c2ccccc2)C(OC(=O)c2ccccc2)c2cnn(-c3ccccc3)n2)C(OC(=O)c2ccccc2)C(OC(=O)c2ccccc2)C1OC(=O)c1ccccc1)c1ccccc1 (configuration not stated) | -6% | -1% | 97.5% (active) | -14% | -21% | 94.8% (active) | -1% | -6% | 98% (active) | 6% | 7% | 98.6% (active) | -12% | 4% | 96.8% (active) | -4% | -10% | 97.7% (active)
COc1ccc(C2=C(Cl)C(=O)N(c3ccccc3C)C(=O)C2(Cl)Cl)cc1 | 66% | 95% (active) | 94.3% (active) | 17% | 97% (active) | 97.8% (active) | 83% (active) | 97% (active) | 97.9% (active) | 24% | 94% (active) | 85.4% (active) | 44% | 95% (active) | 94.1% (active) | 70% (active) | 93% (active) | 97.7% (active)
COC(=O)CC1c2cc(OC)c3cccc(OC)c3c2CCC1(C)C(=O)OC (configuration not stated) | 94% (active) | 89% (active) | 45.8% | 94% (active) | 90% (active) | 18.4% | 95% (active) | 95% (active) | 93.2% (active) | 91% (active) | 90% (active) | 73% (active) | 95% (active) | 90% (active) | 77.2% (active) | 94% (active) | 91% (active) | 13.7%
COc1ccc(C(CN2CCOCC2)C(C)=O)cc1OC (configuration not stated) | 7% | 81% (active) | 72.4% (active) | 12% | 93% (active) | 70.1% (active) | 13% | 85% (active) | 88.5% (active) | 7% | 40% | 23.6% | 10% | 92% (active) | 69.7% | 5% | 93% (active) | 87.2% (active)
CCCCn1c(C)nc2cc(C(F)(F)F)cc(N)c21 | 0% | 41% | 78.6% (active) | -4% | 35% | 48.3% | 0% | 31% | 93.6% (active) | -5% | 8% | 6.6% | -8% | 10% | 31.9% | -11% | 65% | 43.5%
CC(=O)Oc1c(C)cc([N+](=O)[O-])cc1[N+](=O)[O-] | -11% | 99% (active) | 99.7% (active) | 1% | 99% (active) | 99.8% (active) | 11% | 99% (active) | 99.8% (active) | 16% | 99% (active) | 98.9% (active) | 9% | 99% (active) | 99% (active) | 16% | 99% (active) | 99.7% (active)
Cc1cc(=O)[nH]c(NN2C(Cl)C(=O)C2c2ccc(O)cc2)n1 (configuration not stated) | -14% | 81% (active) | 82.2% (active) | -9% | 82% (active) | 67.2% | -5% | 68% | 79.5% (active) | 14% | 63% | 53.6% | 7% | 94% (active) | 78.3% (active) | 7% | 92% (active) | 71.3% (active)
COc1ccc2c(c1)CCc1c(CO)c(COC(=O)NC(C)C)n(C)c1-2 | 87% (active) | 90% (active) | 95.8% (active) | 98% (active) | 91% (active) | 97.7% (active) | 96% (active) | 92% (active) | 96.5% (active) | 3% | 85% (active) | 93.5% (active) | 5% | 40% | 79.3% (active) | 59% | 93% (active) | 88.8% (active)
CC1(C)C(=O)C(C(Cl)(Cl)Cl)=C(Cl)C(=O)C1(Cl)Cl | 64% | 97% (active) | 52.5% | 27% | 96% (active) | 42.1% | 38% | 93% (active) | 64.9% | 49% | 89% (active) | 48.8% | 56% | 96% (active) | 51.1% | 42% | 97% (active) | 67.5%
CC(C)CCCCCCCCCCCCC(=O)NCC(=O)NC1C(O)C(O)C(Nc2ncnc3nc[nH]c23)OC1C(O)CO (configuration not stated) | 25% | 53% | 34.5% | 26% | 46% | 25.9% | 7% | 43% | 52.2% | 5% | -14% | 47.9% | 18% | 63% | 52.4% | 44% | 63% | 53.9%
COP(=O)(OC)OCC1OC(n2cnc3c(N)ncnc32)C(O)C1O (configuration not stated) | -2% | -2% | 96.5% (active) | 2% | 2% | 95.9% (active) | 0% | -2% | 94.5% (active) | 4% | 4% | 89.7% (active) | -1% | -4% | 96.2% (active) | -3% | -5% | 97.3% (active)
O=C1c2ccccc2-c2nnc3c(c21)Cc1ccccc1C3 | -4% | 38% | 50.9% | -21% | 16% | 43% | -7% | 1% | 17.1% | -8% | 27% | 40.5% | 9% | 26% | 67.5% | -6% | 37% | 71% (active)
CC(NNC(=S)N1CCCC1)c1cccnn1 (configuration not stated) | 98% (active) | 99% (active) | 89% (active) | 91% (active) | 99% (active) | 92.3% (active) | 97% (active) | 99% (active) | 88.6% (active) | 96% (active) | 99% (active) | 90.5% (active) | 98% (active) | 99% (active) | 91.2% (active) | 97% (active) | 99% (active) | 85.3% (active)
O=C(NC(=Nc1ccccc1)SCCSC(=Nc1ccccc1)NC(=O)c1ccccc1)c1ccccc1 | 0% | 0% | 85.6% (active) | 18% | 18% | 79.9% (active) | 10% | 10% | 86.2% (active) | 5% | 5% | 84.5% (active) | -3% | -3% | 88% (active) | 1% | 1% | 78% (active)
COc1cccc(CCCNC(=O)Cc2ccccc2CO)c1 | 12% | 14% | 34.2% | 9% | 5% | -55.1% | 9% | 12% | -13.8% | 1% | 5% | 7.7% | 11% | 14% | -12.2% | 13% | 10% | -46.8%
O=C1/C(=C/c2cccc(O)c2)SC(=S)N1/C=C\c1nc2ccccc2[nH]c1=O | 8% | 2% | 9.55% | -8% | -13% | 5.1% | -4% | 1% | 3.6% | 17% | -32% | 33.2% | 11% | -5% | -3.85% | -2% | -7% | -0.25%
CC(=O)O[C@@H]1CO[C@H]2O[C@H]3[C@@H](C(C=O)=C[C@H](O)[C@@H]4C5=C(C(C)C)CC[C@]5(C)CC[C@@]34C)[C@@]2(O)C1=O | 99% (active) | 99% (active) | 92.1% (active) | 99% (active) | 100% (active) | 92.8% (active) | 97% (active) | 100% (active) | 92.7% (active) | 94% (active) | 98% (active) | 91% (active) | 97% (active) | 99% (active) | 91.3% (active) | 98% (active) | 99% (active) | 91.7% (active)
Nc1ccccc1[S][Sn]([c]1ccccc1)([c]1ccccc1)[c]1ccccc1 | 99% (active) | 98% (active) | 98.5% (active) | 99% (active) | 98% (active) | 98.5% (active) | 99% (active) | 99% (active) | 98.5% (active) | 98% (active) | 98% (active) | 98% (active) | 97% (active) | 99% (active) | 98.3% (active) | 99% (active) | 99% (active) | 98.3% (active)
